The whole screen tested about 290,000 compounds, of which about 27,000 (9.3%) were called active. The list comes from a sample in which actives are over-represented; it also holds similar structures and randomly drawn compounds. A number with no mark means an inactive call. Cut-off read from the data, not from the text of the source: active = inhibition mostly above about 28% (no sharp cut-off); inactive = mostly below about 43%.

The assay can be described thus: A qHTS for Small Molecule Inhibitors of Shiga Toxin. Note: 0% is about no effect. Conditions: Vero cells, Shiga toxin protein synthesis inhibition reporter; at 38.7 µM, stronger effect = higher value.
Turning to `COc1ccc2c(c1)c(C(=O)N/N=C/c1cccs1)c(C)n2C`, the inhibition was -4.44%.
For `COc1cccc(CNC(=O)CCCC(=O)Nc2cccc([N+](=O)[O-])c2)c1`, the inhibition was -12.3%.
To `Cc1cc(S(=O)(=O)N2CCOCC2)ccc1OCC(=O)Nc1cccc(C(F)(F)F)c1` belongs -13.1%; to `COc1ccc(CCNC(=O)C2CCCN2C(=O)Nc2ccccc2)cc1OC` (configuration not stated), 9.89%.
`CCCCCc1ccc(-c2ccc(OCC)cc2)nc1`: the inhibition is 43.4% (active).
As to `CCn1cc(CCC(=O)NCc2ccc(F)cc2)c2ccccc21`, the inhibition is -4.61%.
Take `O=C(NC1CCCCC1)c1cc(C2CC2)on1`: the inhibition was 108% (active).
The value for `O=C(NCc1cccnc1)c1cccc(-c2cc3ccccc3oc2=O)c1` was 13.7%; that for `CC1=Nn2c(nnc2-c2ccccc2)SC1` was -3.08%; that for `Cc1nn(CCCC(=O)NCc2ccccc2Cl)c(=O)c2nccn12` was -3.9%.
To `O=C(CN(c1cc(C(F)(F)F)ccc1Cl)S(=O)(=O)c1ccccc1)NCc1cccnc1` belongs -32%; to `COCCSc1nnc(NC(=O)CCS(=O)(=O)Cc2ccccc2)s1`, -28.2%; to `Cn1sc(=O)c2cc(S(=O)(=O)NC3CC3)ccc21`, -7.9%.
`CC1CCN(c2c(NCc3ccc(C(=O)NCc4ccccc4)cc3)c(=O)c2=O)CC1`: the inhibition was -6.77%.
Take `Cc1ccc(N2CCN(C3=NC(=O)/C(=C\c4cccs4)S3)CC2)cc1`: the inhibition was -4.1%.
To `COc1ccccc1OCc1ccc(C(=O)NC(C)c2ccccc2)o1` (configuration not stated) belongs -4.29%; to `Cc1cc(C(C)(C)C)n2nc(C)c(-c3ccccc3)c2n1`, -4.85%.
With `Cc1ccc2nc(-c3ccccn3)cc(C(=O)Nc3ccc4c(c3)OCO4)c2c1`, the inhibition is -7.35%.
In the case of `CCO[C@@H]1OC(C(=O)NCc2nc3ccccc3[nH]2)=C[C@H](C2CCCCC2)[C@H]1CCCO`, the inhibition was -8.66%.
Regarding `O=C(Nc1ccc2nc3n(c(=O)c2c1)CCCCC3)c1ccccc1Cl`, the inhibition is 40.7%.
For the compound `CCc1ccc(OCC(O)CN2CCN(CCO)CC2)cc1` (configuration not stated), the inhibition is -8.28%.
For the compound `Cc1ccc(S(=O)(=O)NCCSC(C)(C)C)cc1`, the inhibition was -15.2%.
Turning to `CC(=N\NC(=O)c1cc(Br)ccc1O)/C(=N/O)C(=O)Nc1ccccc1`, the inhibition is 27.5%.
The value for `COc1cc(C(C(=O)NC2CCCC2)N(C(=O)c2ccco2)c2ccccc2C(C)=O)cc(OC)c1OC` (configuration not stated) was -3.47%.
With `CN1/C(=c2/s/c(=C3/C(=O)N(c4ccccc4)NC3=Nc3ccccc3)n(C)c2=O)C(C)(C)c2ccccc21`, the inhibition was -12.9%.
As to `CCOC(=O)C1(CCOc2ccccc2)CCN(Cc2cc(OC)c(O)cc2Cl)CC1`, the inhibition is 21.9%.
With `N#Cc1ccc(-c2nc3cc(C#N)c(C#N)cc3nc2-c2ccccc2)cc1C#N`, the inhibition was 56.6% (active).
In the case of `CCCCN(CCCC)CCNC(=O)CN1C(=O)COc2ccc(S(=O)(=O)N3CCOCC3)cc21`, the inhibition is -2.7%.
The value for `COC(=O)c1cn(CC(=O)NCc2cccs2)c2ccccc12` was 64.8% (active).
For `COc1ccc(C(=O)CC2C(=O)N(C)C(=O)N(C)C2=O)cc1`, the inhibition is 13.8%.
In the case of `COc1ccccc1-c1nc(SC)n[nH]1`, the inhibition is 50.6%.
The value for `CCC(=O)Oc1cccc(C(=O)Nc2ccc(-c3nnc(-c4ccco4)o3)cc2)c1` was 90.4% (active).
In the case of `CC(C(=O)Nc1ccc(O)c(C(=O)O)c1)N1C(=O)/C(=C/c2cccs2)SC1=S` (configuration not stated), the inhibition is 5.02%.
`CN1CCN(C(=O)c2ccccc2NC(=O)COc2ccccc2Cl)CC1`: the inhibition is 30.2% (active).
As for `CCOC(=O)C1=C(C(=O)OCC)C(C(=O)OCC)N(S(=O)(=O)C(F)(F)F)c2ccccc21` (configuration not stated), the inhibition is 18.6%.
`COc1ccc(NS(=O)(=O)c2ccc(F)cc2F)cn1`: the inhibition is -5.14%.
The value for `Cc1ccc2sc(N(CCN(C)C)C(=O)/C=C/c3cccs3)nc2c1C` was -3.15%; that for `O=c1cc(-c2ccc(O)cc2)oc2c(-c3cc(-c4cc(=O)c5c(O)cc(O)cc5o4)ccc3O)c(O)ccc12` was -1.7%; that for `COc1cccc(CNc2ncc(-c3ccccc3)n2C)c1` was 20.5% (active).
For `COc1ccc(C(=O)NC2CCN(C(=O)Nc3ccc(F)cc3)CC2)cc1`, the inhibition is -7.18%.
The value for `O=C(O)CCCC(=O)N1N=C(c2ccco2)CC1c1ccco1` (configuration not stated) was -14%; that for `CCNS(=O)(=O)c1ccc(NC(=O)c2cncc(Br)c2)cc1` was -9.77%; that for `CCCc1nc(SCC(=O)N2CCCC2)c2c(=O)n(C)c(=O)n(C)c2n1` was -3.54%.
To `COc1cccc(C(=O)OCc2cc(=O)oc3c(C)c(C)ccc23)c1OC` belongs 4.14%; to `CCCc1cc(=O)oc2c(C)c(OCC(=O)Nc3ccccn3)ccc12`, 97.8% (active).
For the compound `O=C(CN1CCOC1=O)N1CCCC(Nc2ccc(F)c(F)c2)C1` (configuration not stated), the inhibition was 13.5%.
To `CCC(=O)NCCc1nc2ccccc2n1CC` belongs -5.67%.
Regarding `Cc1ccc(Nc2nc(N3CCOCC3)nc(N3CCOCC3)n2)cc1Cl`, the inhibition was 5.42%.
The value for `Cc1nn(CC(=O)NCC2CCCO2)c(=O)c2cc3ccccc3n12` (configuration not stated) was 1.03%; that for `O=C(NCCN1CCOCC1)c1ccc(/C=C2\Sc3ccccc3N(Cc3ccc(F)cc3)C2=O)cc1` was -4.17%; that for `Cc1ccc(C(=O)NNC(=O)OC(C)(C)C)c(Cl)c1` was 90.5% (active).
As for `Nc1ccc(S(=O)(=O)Nc2nccc(/C=C/c3ccc(Br)s3)n2)cc1`, the inhibition is 2.79%.
The value for `CC(=O)c1ccc(NC(=O)c2ccc3c(Cl)c4c(nc3c2)CCCC4)cc1` was -8.45%; that for `O=C(Nc1ncc2c(n1)CC(c1ccco1)CC2=O)c1ccc(Cl)cc1` (configuration not stated) was 1.6%; that for `COc1ccc(Nc2nc(NCc3ccco3)nc(N/N=C/c3ccccc3Cl)n2)cc1` was 7.02%.
For the compound `CC(=O)Nc1ccc(S(=O)(=O)N2CCC(NC(=O)c3ccccc3)CC2)cc1`, the inhibition was 37.8%.
To `O=C(CC1CCCCC1)NCc1ccc(F)cc1` belongs 61.1% (active); to `CSc1ccc(CNC(=O)c2ccc(NC(=O)C3=CSCCO3)cc2)cc1`, 16.6%.
Consider `C[n+]1cc(-c2ccccc2)oc1-c1ccccc1`, for which the inhibition is 88.6% (active).
To `COc1ccccc1-c1cc(C(=O)NCCCn2ccnc2)no1` belongs 24.1%; to `Clc1nc(NC2CCCC2)nc(N2CCOCC2)n1`, 5.65%.
To `Cc1ccc(-c2noc(CC(c3ccccc3)c3ccccc3)n2)cc1` belongs -20.2%; to `O=C(COc1ccccc1[N+](=O)[O-])NC1CC1`, 19.4%.
With `O=C(Cc1nn[nH]n1)NCCC1=CCCCC1`, the inhibition is -11.6%.
To `O=C(N/N=C/c1c(Cl)[nH]c2ccccc12)c1sc2ccccc2c1Cl` belongs -0.233%; to `COc1ccc(NC(=O)CCN2CCCC2)c(OC)c1`, -1.84%.
The value for `CCCc1ccc(-c2csc(NC(=O)Cc3cccs3)n2)cc1` was 13%; that for `COc1ccc(OC)c(CCNC(=O)c2nn(C)c3c2CS(=O)(=O)c2ccccc2-3)c1` was -4.81%.
To `COC(=O)Cc1[nH]n(-c2nc3ccccc3s2)c(=O)c1C(C)=Nc1ccc(OC)cc1` belongs 38.9%; to `Cc1ccc2[nH]cc(CCCN3C(=O)c4ccccc4C3=O)c2c1`, 1.09%; to `COc1cccc(NC(=S)NC(=O)c2c(Cl)c(C)nn2C)c1`, 14.4% (active).
Turning to `Cc1cc(SCC(=O)c2ccccc2)nc(SCC(=O)c2ccccc2)n1`, the inhibition was 51.3%.
On to `COc1ccc(Cn2c(-c3ccc(Cl)cc3)c[n+]3ccccc23)cc1`, for which the inhibition is 96.6% (active).
The value for `Cc1ccc(/C=N/NC(=O)Cn2nc(C)c(Br)c2C)o1` was -6.63%; that for `CCCC[C@H]1COCCS(=O)(=O)N1Cc1cccc(Cl)c1` was -0.556%; that for `Cc1ccc(-n2c(C)cc(/C=N/Nc3ccc([N+](=O)[O-])cn3)c2C)c(C)c1` was 50.3%.
To `O=c1c2cc(Br)ccc2nc(-c2cccc(Cl)c2)n1O` belongs 0.78%; to `O=C(NCCc1ccc(Cl)cc1)C1CCCN1C(=O)NCc1ccccc1` (configuration not stated), 2.06%.
On to `O=C1N=C(N2CCOCC2)S/C1=C\C=C/c1ccccc1`, for which the inhibition is 66.1% (active).
Regarding `CC(=O)Nc1ccc(S(=O)(=O)N2CCN(C3CCCCCCC3)CC2)cc1`, the inhibition was -14.3%.
In the case of `O=C(O)c1ccc(-n2nc(-c3ccccc3)c3ccccc3c2=O)cc1`, the inhibition is 17.9%.
Regarding `CC(Oc1ccccc1)C(=O)Nc1c2c(nn1-c1ccccc1)CS(=O)C2` (configuration not stated), the inhibition is -1.03%.
Take `NC(=O)c1sc2nc3c(c(-c4ccccc4)c2c1N)CCC3`: the inhibition is -11.8%.
The value for `COc1ccc(NC(=O)C(CC(C)C)NC(=O)C2CCC(C)CC2)cc1` (configuration not stated) was 35.8%; that for `O=C(/C=C/c1ccc2c(c1)OCO2)NCc1ccc(F)cc1` was 26.5%; that for `CN(C)c1ccc(C2N(C)C(=O)c3ccccc3N2C)cc1` (configuration not stated) was -12.6%.
To `COc1ccccc1/C=C/C(=O)NC1CC2CCC1C2` (configuration not stated) belongs 12.2%.
On to `Cc1cc(NC(=O)Nc2c[nH]c(=O)[nH]c2=O)ccc1Br`, for which the inhibition is -3.83%.
As for `CCOc1ccc(NC(=O)c2ccc(NC(=O)C3CCCO3)cc2)cc1` (configuration not stated), the inhibition was 0.828%.
Regarding `Cc1cc(NC(=O)CSCc2ccccc2C)no1`, the inhibition is 48.6%.
For the compound `CSc1c(SCc2ccccc2)cnn(Cc2ccccc2)c1=O`, the inhibition is 10.6%.
`O=C(CSc1nc2ccccc2[nH]1)c1cccs1`: the inhibition was 119% (active).
The value for `CCN(CC)CCCNC(=O)CCn1nc(-c2ccc(Cl)cc2)ccc1=O` was -2.08%; that for `C=CCOc1ccc(/C=C/C(=O)OCC(=O)NC2CCCCCC2)cc1` was 1.6%.
Consider `C=CCN(C(=O)Nc1ccc2oc(C)nc2c1)c1ccccc1`, for which the inhibition was 117% (active).
On to `CC1CCC(NC(=O)C2c3ccccc3C(=O)N2Cc2ccc3c(c2)OCO3)CC1` (configuration not stated), for which the inhibition was 15.2%.
Consider `O=C(CN1C(=O)COc2ccccc21)Nc1ccc(F)cc1`, for which the inhibition is 74.4% (active).
